# Results filed as inconclusive are left out. Calls of active or inactive are those of the source. Rule for the calls: active = hit-call score of the fitted dose curve at least 0.9, where 1 is the maximum; inconclusive = response in the unintended direction; inactive = score below 0.9.
# Biological target: human Beta-secretase (BACE), BACE1 (gene 23621) (UniProt P56817)
# Test: NVS_ENZ_hBACE: NovaScreen (NVS) Enzymatic Assay for human Beta-secretase (BACE) (AID 2283140);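 note: hits are inhibitors that reduce fluorescent substrate signal versus DMSO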
# Outline: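 Enzyme activity of SF9-produced BACE1 is measured cell-free by fluorescence, 1 hour post dosing, normalised to DMSO. Screening used 25 uM in duplicate, with concentration-response follow-up for actives.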
# Chain of human Beta-secretase (BACE), BACE1 (gene 23621) (P56817 whole entry, looked up): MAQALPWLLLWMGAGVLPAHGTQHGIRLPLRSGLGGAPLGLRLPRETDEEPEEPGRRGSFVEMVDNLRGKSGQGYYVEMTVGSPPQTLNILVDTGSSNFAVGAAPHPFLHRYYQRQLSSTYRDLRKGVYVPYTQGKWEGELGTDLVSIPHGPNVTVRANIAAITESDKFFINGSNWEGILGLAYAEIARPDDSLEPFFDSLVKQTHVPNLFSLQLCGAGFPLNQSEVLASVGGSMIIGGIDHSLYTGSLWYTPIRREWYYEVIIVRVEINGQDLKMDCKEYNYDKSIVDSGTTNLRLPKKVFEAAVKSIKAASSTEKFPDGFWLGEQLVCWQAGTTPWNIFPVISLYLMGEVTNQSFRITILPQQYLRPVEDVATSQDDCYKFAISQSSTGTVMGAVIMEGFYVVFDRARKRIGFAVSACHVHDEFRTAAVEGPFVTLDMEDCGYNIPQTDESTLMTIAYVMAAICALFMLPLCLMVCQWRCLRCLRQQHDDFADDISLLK
SMILES,outcome,AC50
CCCCCCCCCC,inactive,–
CCCCCCCC/C=C\CCCCCCCC(=O)OC[C@@H](O)[C@H]1OC[C@H](O)[C@H]1O,–,6.7 µM (active)
O=C(N[C@H](CO)[C@H](O)c1ccc([N+](=O)[O-])cc1)C(Cl)Cl,inactive,–
CCCCCCCCCCCCCCCCOS(=O)(=O)O,–,1.27 µM (active)
OCc1c[nH]c2ccccc12,–,25 µM (active)
CCCCC(CC)C(=O)OCCOCCOCCOC(=O)C(CC)CCCC (stereo not given),inactive,–
C=CCc1cc(S(=O)(=O)c2ccc(O)c(CC=C)c2)ccc1O,–,15.2 µM (active)
S=P(N1CC1)(N1CC1)N1CC1,–,22.4 µM (active)
CC[C@H](C)C(=O)O[C@H]1C[C@H](O)C=C2C=C[C@H](C)[C@H](CC[C@@H](O)C[C@@H](O)CC(=O)O)[C@H]21,inactive,–
CCCCN1C(=O)[C@@H]([C@H](O)C2CCCCC2)NC(=O)C12CCN(Cc1ccc(Oc3ccc(C(=O)O)cc3)cc1)CC2,inactive,–

# — PubChem BioAssay (EPA / NIEHS)
